Reference: PubChem BioAssay (Tox21)
Records with an inconclusive call do not appear. Entries that show only a call come without a potency. Active and inactive are the calls of the source. Calls come from the whole dose curve; as a rule, active = well fitted activation curve with a large enough effect in the repeat runs; inconclusive = weak or mixed curves; inactive = flat fitted curve, though single readings scatter.

Assay: A CellTox Green Cytotoxicity Assay to monitor cytotoxicity in HepG2 cells - 24 hour (AID 1224878); note: nearly all actives have a fitted effect of over 45% in size
Conditions: CellTox Green fluorescence; series mostly up to 76.8 µM
Text: National Center for Advancing Translational Sciences [NCATS]
NIH Chemical Genomics Center [NCGC]
U.S. Environmental Protection Agency [EPA]
National Institutes of Environmental Health Sciences [NIEHS]
National Toxicology Program [NTP]
Cell-based models are critical for drug discovery. Determining the natural cytotoxic effects resulting from test compounds is an essential research activity. A CellTox Green Cytotoxicity Assay to monitor cytotoxicity in real time of continues cell culture during 40 hours of the compound treatment was used to screen Tox21 10K library compounds in HepG2 cells. CellTox Green Cytotoxicity Assay is a nonlytic, homogeneous, biofluorescent method to measure cytotoxicity in cell culture after experimental manipulation. The assay system uses a proprietary asymmetric cyanine dye that is excluded from viable cells but preferentially stains the dead cell's DNA. […] Viable cells produce no appreciable increases in fluorescence. Therefore, the fluorescence signal produced by the binding interaction with dead cell DNA is proportional to cytotoxicity.
The mixture of HepG2 cell suspension and reagents were dispensed at 600cells/6 ul/well in 1536-well tissue culture treated black solid bottom plates using a Multidrop dispenser. After the assay plates were incubated at a 37 C/5% CO2 incubator for 5 hours, 23 nL of compounds dissolved in DMSO, positive and negative controls was transferred to the assay plate by a pintool work station. The plates were incubated at 37 C for 40 hours. The fluorescence intensity were measured at 0h, 8h, 16h, 24h, 32h and 40h time points using ViewLux plate reader during compound treatment.
Potency is the fitted concentration of half-maximal effect.

Structure (SMILES)	Potency
Nc1cc([N+](=O)[O-])ccc1Cl	inactive
C=Cc1ccncc1	inactive
Cc1cc(F)ccc1-c1cc(N2CC[C@@H](O)[C@H]2CO)ncc1N(C)C(=O)C(C)(C)c1cc(C(F)(F)F)cc(C(F)(F)F)c1	38.3 µM (active)
Nc1ccc(F)c([N+](=O)[O-])c1	inactive
C/C(=C\c1ccc(C(=O)O)cc1)c1ccc2c(c1)C(C)(C)CCC2(C)C	inactive
[Cl][Sc]([Cl])[Cl]	inactive
CC(C=O)c1ccccc1 (stereo not given)	inactive
CC(c1cc(C(C)(C)C)cc(C(C)(C)C)c1O)c1cc(C(C)(C)C)cc(C(C)(C)C)c1O	inactive
O[Si](c1ccccc1)(c1ccccc1)c1ccccc1	inactive
CC1(C)[C@H](C(=O)OCc2cccc(Oc3ccccc3)c2)[C@@H]1C=C(Cl)Cl	inactive
S=C1NC=NC2N=CNC12 (stereo not given)	inactive
Cc1ccc2n[nH]nc2c1	inactive
Nc1c(Br)cc([N+](=O)[O-])cc1Br	inactive
Cc1ccc(C2OC[C@@H]3OC(c4ccc(C)cc4)O[C@H]([C@H](O)CO)[C@@H]3O2)cc1 (stereo not given in full)	inactive
CCC(=O)OC/C=C(\C)CCC=C(C)C	inactive
Cc1cccc2c1ccc1ccccc12	inactive
CCCCCc1ccc(O)cc1	49 µM (active)
CC(C)(C)C1=CC(=O)C(C(C)(C)C)=CC1=O	inactive
C=C(C)CCO	inactive
N#CCCOCCC#N	inactive

Structure (SMILES)	Potency
CC(=O)Nc1ccc(N=Nc2cc(C)ccc2O)cc1	inactive
Cc1cc(C)c(O)c(C(C)(C)C)c1	inactive
NCc1cccc(C2CCN(C(=O)c3ccc(C#Cc4ccccc4F)o3)CC2)c1	38.9 µM (active)
CC(=O)CC(N)=O	inactive
O=C1CCC(=O)N1	inactive
C/C(=N\[Si](C)(C)C)O[Si](C)(C)C	inactive
COc1cc([C@@H]2c3cc4c(cc3[C@@H](O[C@@H]3O[C@@H]5CO[C@@H](C)O[C@H]5[C@H](O)[C@H]3O)[C@H]3COC(=O)[C@H]23)OCO4)cc(OC)c1O	48.4 µM (active)
O=C(O)C[C@H](O)C[C@H](O)/C=C/c1c(C2CC2)nc2ccccc2c1-c1ccc(F)cc1	2.61 µM (active)
CC/C(=C(/c1ccc(O)cc1)c1ccc(OCCN(C)C)cc1)c1ccccc1	18.2 µM (active)
CCN(CC)c1ccc(N=Nc2ccccc2)cc1	inactive
CCSCC	inactive
ClC(c1ccccc1)(c1ccccc1)c1ccccc1	inactive
NC(=O)c1ccccc1Cl	inactive
CCc1cccc(C)c1N(C(=O)C(=O)O)C(C)COC (stereo not given)	inactive
Nc1ccc(Cl)c([N+](=O)[O-])c1	inactive
CC1=CC[C@@H](C(C)(C)O)CC1	inactive
CC(C)=CCC[C@H](C)CC=O	inactive
CC/C=C(\C)C=O	inactive
CC1(C)[C@H]2CC[C@]1(C)C(=O)C2	inactive
CC(=O)[C@]1(O)Cc2c(O)c3c(c(O)c2[C@@H](O[C@H]2C[C@H](N)[C@H](O)[C@H](C)O2)C1)C(=O)c1ccccc1C3=O	23.9 µM (active)
